# Screens deposited in PubChem by The Scripps Research Institute Molecular Screening Center.
# Hits are enriched below; roughly 3.1% of the tested compounds scored in any of these assays.
# pPAFAH inh: pPAFAH (human) enzyme inhibition; inhibition, % at 3.39 µM; 330,000 tested, 1.5% active; Q13093; recombinant pPAFAH, FP-rhodamine probe fluorescence polarization; AID 463082;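 active = inhibition above the mean inhibition across the screen plus 3 SD, cut at about 25% in these data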;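 note: inhibitors block binding of the rhodamine activity-based probe so polarization drops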
# PAFAH2 inh: PAFAH2 (human) inhibition | AID 492956 | recombinant PAFAH2, FP-rhodamine activity probe, fluorescence polarization | 340,000 tested, 0.99% active | inhibition, % at 3.39 µM | Q99487;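 active = inhibition above the mean over all tested compounds plus 3 SD, cut at about 30% in these data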;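 note: inhibitors block probe labeling of enzyme so polarization drops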
# E coli Lon inh: inhibits E. coli Lon protease; purified E. coli Lon protease, fluorescence polarization; P0A9M0; AID 602123; 360,000 tested, 0.42% active; inhibition, % at 7.94 µM; in the data active = inhibition above about 13%, passing the limit was not always enough
# PAFAH1B2 inh: inhibitors of human PAFAH1B2; recombinant PAFAH1B2, FP-rhodamine activity probe, fluorescence polarization; inhibition, % at 3.39 µM; 340,000 tested, 1.2% active;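 active = inhibition above the mean of all tested compounds plus 3 SD, cut at about 24% in these data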
# Rin1 Abl inh: human Rin1-Abl interaction inhibition; P00519+Q13671; TR-FRET Rin1/Abl binding, biochemical; inhibition, % at 7.35 µM; 360,000 tested, 0.4% active; in the data active = inhibition above about 5%, passing the limit was not always enough
# PAFAH1B3 FP inh: inhibitors of human PAFAH1B3; 340,000 tested, 0.28% active; inhibition, % at 3.39 µM; recombinant PAFAH1B3, FP-rhodamine probe, fluorescence polarization;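 active = inhibition above the screen-wide average of all tested compounds plus 3 SD, cut at about 25% in these data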
# pPAFAH confirm: confirmation of human plasma PAF acetylhydrolase (pPAFAH) inhibitors. shares compounds with pPAFAH inh. recombinant pPAFAH, FP-Rh probe fluorescence polarization. inhibition, % at 3.39 µM. 2,300 tested, 72% active;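 active = mean inhibition of the triplicate above the hit cutoff set for the earlier primary screen, cut at about 25% in these data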
# A number is an active result; - = inactive; . = no result shown.
SMILES,pPAFAH inh,PAFAH2 inh,E coli Lon inh,PAFAH1B2 inh,Rin1 Abl inh,PAFAH1B3 FP inh,pPAFAH confirm
CC(C)CC(NC(=O)OC(C)(C)C)C(=O)NC(C(=O)N1CCCC1C(N)=O)C(C)C (stereo unspecified),-,-,-,-,-,-,.
NC(=O)NC(=O)COC(=O)c1sc2ccccc2c1Cl,-,-,-,-,-,-,.
CSc1ncccc1C(=O)NCc1nnc2ccccn12,-,-,-,-,-,-,.
CC1CCCCC12NC(=O)N(CC(=O)N1CCN(c3ncccn3)CC1)C2=O (stereo unspecified),-,-,-,-,-,-,.
CC1Oc2ccc(C#N)cc2N(Cc2ccc(F)cc2)C1=O (stereo unspecified),.,.,-,.,-,.,.
CN(C)C1(CNC(=O)c2cccc(S(=O)(=O)Nc3ccc(Br)cc3)c2)CCCCC1,43,-,-,-,-,-,42
CCOC(=O)c1c(-c2ccccc2)csc1NC(=O)C1CCCO1 (stereo unspecified),-,-,-,-,-,-,.
CC(=O)Nc1ccc(Cc2nc3c([nH]2)c(=O)n(C)c(=O)n3C)cc1,-,.,.,.,.,.,.
COc1cc(OC)cc(-c2c(-c3cccs3)c3cc(-c4ccc(OCc5ccccc5)cc4)ccc3n2C)c1,45,-,-,-,-,-,-
C=CCNC(=O)c1ccc2c(c1)S(=O)(=O)c1ccccc1C2=O,-,-,-,-,-,-,.
O=S(=O)(Nc1nc2ccccc2nc1Nc1ccc2c(c1)OCCO2)c1cccs1,49,-,-,-,-,-,49
COc1ccccc1-n1c(SCC(=O)Nc2ccccc2C)nc(O)cc1=O,81,-,-,-,-,-,-
COc1ccc(CNc2ncnc3c2[nH]c2cc(OC)c(OC)cc23)cc1,36,-,-,-,-,-,-
COc1cc(/C=C2/C(=O)NN(c3ccc(F)cc3)C2=O)cc(Cl)c1O,-,-,-,-,-,-,.
Oc1ccc(N=Nc2ccccc2-c2nn[nH]n2)c(O)c1,82.7,40.5,-,-,-,39.5,46.2
O=C(COC(=O)c1cc(F)c(F)cc1Cl)NC1CCCCCC1,.,.,-,.,-,.,.
Cc1cccc(C(=O)OCC(=O)NC(=O)NC2CCCCC2)c1,.,.,-,.,-,.,.
O=C(CSc1nnc(SCc2ccccc2)s1)N/N=C/C=C/c1ccco1,44,-,-,-,-,-,40
CN(c1ccccc1)S(=O)(=O)c1cccc(C(=O)NCCc2ccc(O)c(O)c2)c1,37,-,-,-,-,-,43
CC(C)(C)OC(=O)NCCc1onc(-c2cccc([N+](=O)[O-])c2)c1C(=O)O,.,.,-,.,-,.,.
O=C(Oc1ccc(C(=S)N2CCOCC2)cc1)c1ccccc1,-,-,-,-,-,-,.
Cc1c(O)ccc(/C=N/Nc2nc(-c3cccnc3)nc3ccccc23)c1O,42.3,-,-,-,-,30.2,45.6
CCC(C)c1c(NS(=O)(=O)c2ccc(C)cc2)o[nH]c1=O (stereo unspecified),.,-,-,-,-,-,.
Cc1ccc(S(=O)(=O)N2CCN(C(=O)COC(=O)c3ccccn3)CC2)c(C)c1,43.8,-,-,-,-,-,-
Cc1cnc(CNC(=O)c2csc([C@@H]3C[C@H](O)[C@@H](CO)O3)n2)cn1,.,.,-,.,-,.,.
SMILES,pPAFAH inh,PAFAH2 inh,E coli Lon inh,PAFAH1B2 inh,Rin1 Abl inh,PAFAH1B3 FP inh,pPAFAH confirm
CC(NC(=O)NC(=O)c1cccc([N+](=O)[O-])c1)C1CC1 (stereo unspecified),.,-,-,-,-,-,.
O=C1NC(=Nc2ccc(O)cc2)S/C1=C\C=C\c1ccco1,53.0,-,-,-,-,-,-
NC(=O)CN(c1ccccc1)C1SC(=O)N(Cc2ccccc2)C1=O (stereo unspecified),-,-,-,-,-,-,.
O=[N+]([O-])c1ccc(N/N=C/c2cccc(O)c2O)cc1,60,-,-,-,-,31,56
O=C(CSc1ccc(S(=O)(=O)N2CCCCC2)cn1)Nc1ccccc1Br,-,-,-,-,-,-,.
COc1cccc(=O)c2c(C)n(CC(=O)c3ccccc3)c(C)c12,38,-,-,-,-,-,-
COC(=O)/C(=C/Nc1ccc(O)cc1)[N+](=O)[O-],37.4,-,-,-,-,-,-
COc1ccc(CCNC(=O)CCNC(=O)c2ccc([N+](=O)[O-])cc2)cc1,-,-,-,-,-,-,.
O=C(CSc1nc2cc([N+](=O)[O-])ccc2n1-c1ccccc1)NCc1ccc2c(c1)OCO2,44,-,-,-,-,-,37
Cc1ccc(NC(=O)COC(=O)Cn2c(C)csc2=O)cc1S(=O)(=O)N1CCOCC1,.,-,-,-,-,-,.
N=C1/C(=C\c2ccc(OC(=O)c3ccccc3Cl)cc2)C(=O)N=C2SC(N3CCOCC3)=NN12,36,-,-,-,-,-,33
Nc1ccc(C(=O)OCCCc2nc3ccccc3[nH]2)cc1,-,-,-,-,-,-,.
CCOC(=O)N1CCN(S(=O)(=O)c2ccc(C(=O)NNc3nc4ccc(Cl)cc4s3)cc2)CC1,38.5,-,-,-,-,-,38.5
O=C(Nc1nc2c(s1)CN(Cc1ccccc1)CC2)c1c(F)cccc1F,62.0,-,-,-,-,-,-
Cc1ccc(C)c(OCCC(=O)OCC(=O)NCCc2ccc(S(N)(=O)=O)cc2)c1,-,-,-,-,-,-,.
CCn1c2ccccc2c2cc(NC(=O)COC(=O)c3ccc(NC(=O)CC#N)cc3)ccc21,34.5,-,-,-,-,-,-
O=C1CC(N2CCN(S(=O)(=O)c3ccc([N+](=O)[O-])cc3)CC2)C(=O)N1c1ccccc1F (stereo unspecified),-,-,-,-,-,-,.
CCc1ccccc1OCC(=O)Nc1cc(S(=O)(=O)N(CC)CC)ccc1N1CCOCC1,49,-,-,-,-,-,-
O=C(NNC(=O)c1cc2cc(Br)ccc2oc1=O)c1ccc(O)cc1O,47,-,-,-,-,-,47
COc1cccc(/C=N/Nc2ccc([N+](=O)[O-])cn2)c1O,48,-,-,-,-,-,-
Nc1ncnc2c1c(-c1ccc(Oc3ccccc3)cc1)cn2C1CCCC1,39,-,-,-,-,-,38
COc1cc(NC(=O)c2ccccc2)c(OC)cc1NC(=O)Cc1cccs1,46,.,-,.,-,.,-
CCn1c2ccccc2c2cc(NC(=O)c3ccc(Br)o3)ccc21,42.4,-,-,-,-,-,-
O=C(CSc1nnc(SCc2ccc(Cl)cc2)s1)N/N=C/c1c[nH]c2ccccc12,41,-,-,-,-,-,35
COCCNC(=O)C(=O)c1cc(C)n(-c2ccc([N+](=O)[O-])cc2)c1C,36,-,-,-,-,-,28
